# According to the supplement of paper PMC10646978:
# ± gives the standard deviation.
# Experiments:
# Settings in all cases: modulator concentration 10 µM
# [1] = test system: RAW-Dual (murine macrophage reporter line); experiment: NF-kB reporter (SEAP) activity fold change vs agonist alone; higher = enhanced NF-kB activity
# Method in brief: (§1)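 Overnight stimulation with a PRR agonist followed pre-incubation for 1 hour at 37 °C with compound at 10 μM final. This was done in RAW-Dual murine macrophage reporter cells seeded at 50 000 per well in 384-well plates. NF-κB (SEAP, QUANTI-Blue absorbance at 620 nm) and IRF (Lucia luciferase, QUANTI-Luc luminescence) were read from the supernatant. Each reporter's fold change relative to the mean agonist-only control on the same plate was averaged over replicate plates.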
# [2] = test system: RAW-Dual (murine macrophage reporter line); experiment: IRF reporter (Lucia luciferase) activity fold change vs agonist alone; higher = enhanced IRF activity
# Method in brief: as §1
# [3] = test system: RAW-Dual (murine macrophage reporter line); experiment: viability score (confluency relative to resting cells, overnight) (fraction); higher = more viable, active = viable (0.7 or more)
# Method in brief: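 RAW-Dual macrophages in 384-well plates were treated overnight with compound at 10 μM final. IncuCyte imaging recorded confluency, and IncuCyte software built two confluency masks across every imaged well. The viability score expresses confluency relative to resting cells and was judged against a cutoff, which a compound met only if both masks exceeded 70% of resting cells.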
# [4] = agonist: CpG ODN 1826 0.5 ug/mL
Compound,"NF-kB reporter [1, 4]",NF-kB reporter ([1]; agonist: LPS 0.1 ug/mL),NF-kB reporter ([1]; agonist: MPLA […]),IRF reporter ([2]; agonist: 3'3'-cGAMP 10 ug/mL),IRF reporter ([2]; agonist: LPS 0.1 ug/mL),IRF reporter ([2]; agonist: MPLA […]),viability score [3]
CC(NC(=O)C(=O)NN=Cc1ccc(Cl)cc1Cl)c1ccccc1 (configuration not stated),0.967 ± 0.095,1.16 ± 0.077,0.953 ± 0.084,1.22 ± 0.051,1.39 ± 0.16,1.14 ± 0.11,0.991 (active)
CCc1cnn2c(NCc3ccc[n+]([O-])c3)cc(N3CCCC[C@H]3CCO)nc12,0.338 ± 0.018,0.0505 ± 0.0045,0.114 ± 0.0049,0.0244 ± 0.0044,0.0353 ± 0.0054,0.0374 ± 0.0047,0.0417 (inactive)
O=C(Nc1ccccn1)c1ccc(OCC2CCCO2)nc1 (configuration not stated),1.12 ± 0.064,1.02 ± 0.077,1 ± 0.031,0.936 ± 0.077,1.04 ± 0.059,1.04 ± 0.1,0.997 (active)
O=c1ccn([C@@H]2O[C@H](CO)[C@@H](O)[C@H]2O)c(=O)[nH]1,1.05 ± 0.087,0.912 ± 0.045,1.05 ± 0.059,1.09 ± 0.066,0.985 ± 0.032,0.919 ± 0.1,0.998 (active)
COc1ccc(-n2nc(C(N)=O)c3c2C(=O)N(c2ccc(N4CCCCC4=O)cc2)CC3)cc1,0.793 ± 0.076,0.859 ± 0.052,1.12 ± 0.12,0.994 ± 0.046,1.19 ± 0.073,1.33 ± 0.11,1.01 (active)
CC(C)c1ccccc1NC(=O)C1COCC(=O)N1Cc1ccccc1 (configuration not stated),0.983 ± 0.063,0.996 ± 0.15,1.08 ± 0.058,0.985 ± 0.074,1.15 ± 0.26,1.29 ± 0.51,0.979 (active)
CN1CCc2c(sc3[nH]c(=S)n(CCc4ccccc4)c(=O)c23)C1,0.753 ± 0.063,0.814 ± 0.042,0.967 ± 0.11,0.778 ± 0.042,1.28 ± 0.083,1.39 ± 0.17,1.01 (active)
Cc1cccc(N2C(=O)C(=Cc3cccc([N+](=O)[O-])c3)SC2=S)c1C,0.964 ± 0.1,1.02 ± 0.094,0.937 ± 0.06,0.853 ± 0.035,1.57 ± 0.17,1.29 ± 0.11,0.989 (active)
Cc1ccc(O)c(N=Nc2ccc(S(=O)(=O)O)cc2)c1,1.17 ± 0.11,1.15 ± 0.085,1.07 ± 0.043,1.01 ± 0.12,1.08 ± 0.16,1.07 ± 0.15,1.01 (active)
N=C1NC(=O)C(=Cc2ccc(-c3ccc(F)cc3)o2)S1,0.507 ± 0.047,0.632 ± 0.042,0.964 ± 0.043,1.02 ± 0.17,0.989 ± 0.15,0.798 ± 0.13,1 (active)
O=c1[nH]cnc2ccccc12,0.416 ± 0.14,0.159 ± 0.013,0.215 ± 0.019,0.133 ± 0.013,0.378 ± 0.098,0.0913 ± 0.014,0.561 (inactive)
O=C(Nc1ccc([N+](=O)[O-])cc1Cl)c1cccnc1,0.871 ± 0.26,0.96 ± 0.11,0.982 ± 0.16,0.958 ± 0.061,1.06 ± 0.23,1.33 ± 0.37,0.996 (active)
Br.NC(=O)C(c1ccccc1)(c1ccccc1)[C@@H]1CCN(CCc2ccc3c(c2)CCO3)C1,0.471 ± 0.18,1.25 ± 0.27,1.53 ± 0.37,0.485 ± 0.015,1.15 ± 0.41,1.41 ± 0.22,0.975 (active)
CC(=O)OC1(C(C)=O)CCC2C3C=C(C)C4=CC(=O)CCC4(C)C3CCC21C (configuration not stated),1.18 ± 0.088,1.08 ± 0.054,1.21 ± 0.026,1.04 ± 0.069,0.875 ± 0.1,0.986 ± 0.14,0.995 (active)
CC(C)(C)NCC(O)COc1cccc2c1CC(O)C(O)C2 (configuration not stated),1.26 ± 0.3,1 ± 0.11,1.05 ± 0.095,0.919 ± 0.045,1.04 ± 0.16,0.968 ± 0.17,0.931 (active)
Clc1ccccc1C1Nc2cccc3cccc(c23)N1,1.04 ± 0.092,0.898 ± 0.091,0.867 ± 0.084,0.684 ± 0.06,0.967 ± 0.14,0.792 ± 0.14,0.97 (active)
CC1CCc2nc(NC(=O)C3CCCN3S(C)(=O)=O)sc2C1 (configuration not stated),0.812 ± 0.037,1.03 ± 0.082,1.08 ± 0.057,0.983 ± 0.045,1.35 ± 0.27,1.44 ± 0.48,0.964 (active)
O=C(NCCSC1CCOCC1)c1ccc(Cl)s1,1.21 ± 0.069,0.992 ± 0.1,1.02 ± 0.036,0.898 ± 0.055,1.03 ± 0.054,1.13 ± 0.14,1 (active)
CC1(COc2ccc3c(c2)ncn3-c2ccc3cccc(N4CCC(N)CC4)c3n2)COC1,0.379 ± 0.25,0.397 ± 0.099,2.05 ± 0.24,0.0544 ± 0.0038,0.345 ± 0.037,0.339 ± 0.06,0.464 (inactive)
C/C(O)=C(\C#N)C(=O)Nc1ccc(C(F)(F)F)cc1,0.861 ± 0.037,1.04 ± 0.084,1.01 ± 0.074,0.855 ± 0.044,1.24 ± 0.26,1.4 ± 0.58,1 (active)
Cc1ccc(C)n1-c1ccc(C(=O)OCC(=O)c2ccc([N+](=O)[O-])cc2)cc1,0.888 ± 0.071,0.845 ± 0.054,1.31 ± 0.42,0.666 ± 0.044,1.1 ± 0.064,1.01 ± 0.14,0.976 (active)
CC1Cc2ccccc2N1C(=O)c1cc2n(n1)CCCO2 (configuration not stated),0.962 ± 0.076,0.949 ± 0.06,1.09 ± 0.12,0.903 ± 0.054,1.39 ± 0.082,1.44 ± 0.15,0.985 (active)
CCOc1ccc(NC(=O)CC2Nc3cccc4cccc(c34)NC2=O)cc1 (configuration not stated),0.91 ± 0.066,1.01 ± 0.067,0.926 ± 0.077,0.884 ± 0.049,1.31 ± 0.083,1.25 ± 0.34,0.926 (active)
O=C(Nc1ccccc1Cl)c1ccc(OCC2CCCO2)nc1 (configuration not stated),1.17 ± 0.066,1.06 ± 0.12,0.981 ± 0.026,1.3 ± 0.35,1 ± 0.058,0.976 ± 0.098,0.999 (active)
Cn1cnc([N+](=O)[O-])c1Sc1ncnc2nc[nH]c12,1.1 ± 0.2,0.844 ± 0.23,0.983 ± 0.077,0.934 ± 0.031,1.2 ± 0.33,0.986 ± 0.23,0.983 (active)
COc1cc(=O)n(C)cc1C(=O)Nc1cccnc1,1.06 ± 0.065,0.817 ± 0.13,1.06 ± 0.065,0.943 ± 0.064,0.899 ± 0.17,0.915 ± 0.25,0.967 (active)
